Measurements published in PubChem BioAssay (Tox21).
Records with an inconclusive call do not appear. The source made the active and inactive calls. Unless noted, calls come from the whole dose curve; as a rule, active = well fitted curve in the direction sought with a large enough effect in the repeat runs; inconclusive = weak or mixed curves; inactive = no such curve, though single readings can be large; an effect the other way counts as inactive or inconclusive.

Test: qHTS assay to identify small molecule antagonists of the estrogen related receptor (ERR) signaling pathway from Tox21 library (AID 1224848); note: nearly all actives have a fitted effect of over 50% in size
Details: ERR reporter cell line, luciferase antagonist mode, 18 h; series mostly up to 92.4 µM; activity, negative = inhibition: at the top concentration
How it was run: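 Quantitative high-throughput format: ERR reporter cells (2,000/well) pre-incubated 6 h, treated 18 h at 37 C with compounds in DMSO alongside positive and negative controls, then read by ONE-Glo luminescence.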
% is set by controls: 0 for no effect and ±100 for the full control effect.

**Q.** For `CC(C)(N)C#N`, which “activity, negative = inhibition” value is on record?
**A.** The value was 4.55% (inactive).

**Q.** For `CO/N=C(\C(=O)N[C@@H]1C(=O)N2C(C(=O)O)=C(CSc3nc(=O)c(O)nn3C)CS[C@H]12)c1csc(N)n1`, which “activity, negative = inhibition” value is on record?
**A.** The value was 0.513% [at 42.5 µM] (inactive).

**Q.** Which “activity, negative = inhibition” value does the source give for `O=S(=O)(O)c1cccc2ccccc12` here?
**A.** The value was 8.09% (inactive).

**Q.** For `COc1ccc2cc1Oc1cc3c(cc1OC)CC[N+](C)(C)[C@H]3Cc1ccc(cc1)Oc1c(OC)c(OC)cc3c1[C@@H](C2)[N+](C)(C)CC3`, which “activity, negative = inhibition” value is on record?
**A.** Its value is 10.9% [at 42.5 µM] (inactive).

**Q.** Which “activity, negative = inhibition” value does the source give for `CCCC(C)C(=O)OCC` (configuration not stated) here?
**A.** Its value is 1.11% (inactive).

**Q.** Which “activity, negative = inhibition” value does the source give for `CC(=O)OCC(=O)[C@@]1(O)[C@H](C)C[C@H]2[C@@H]3CCC4=CC(=O)C=C[C@]4(C)[C@@]3(F)[C@@H](O)C[C@@]21C` here?
**A.** The value was -15.9% [at 42.5 µM] (inactive).

**Q.** For `O=C(CO)[C@@H](O)[C@H](O)[C@@H](O)CO`, which “activity, negative = inhibition” value is on record?
**A.** Its value is 8.85% [at 42.5 µM] (inactive).

**Q.** With `NC(N)=NCCN1CCCCCCC1` as the compound, how does the activity, negative = inhibition read?
**A.** The activity, negative = inhibition was 12.8% [at 0.349 µM] (inactive).

**Q.** For `Cc1ccc(C(=O)Nc2ccc(S(=O)(=O)O)c3cc(S(=O)(=O)O)cc(S(=O)(=O)O)c23)cc1NC(=O)c1cccc(NC(=O)Nc2cccc(C(=O)Nc3cc(C(=O)Nc4ccc(S(=O)(=O)O)c5cc(S(=O)(=O)O)cc(S(=O)(=O)O)c45)ccc3C)c2)c1`, which “activity, negative = inhibition” value is on record?
**A.** Its value is -10.1% [at 42.5 µM] (inactive).

**Q.** Which “activity, negative = inhibition” value does the source give for `CC(=O)c1ccccc1[N+](=O)[O-]` here?
**A.** The value was 6.62% (inactive).

**Q.** With `CC(C)(C)c1ccc(-c2ccc(C(C)(C)C)cc2)cc1` as the compound, how does the “activity, negative = inhibition” value read?
**A.** Its value is 6.61% (inactive).

**Q.** With `c1ccc2sc(SN3CCOCC3)nc2c1` as the compound, how does the “activity, negative = inhibition” value read?
**A.** The value was 20.8% [at 42.5 µM] (inactive).

**Q.** Which “activity, negative = inhibition” value does the source give for `C[N+](C)(CCOc1ccccc1)Cc1cccs1` here?
**A.** Its value is 4.15% [at 42.5 µM] (inactive).

**Q.** With `OCCCCCO` as the compound, how does the “activity, negative = inhibition” value read?
**A.** Its value is 2.23% (inactive).

Test: qHTS assay to identify small molecule agonists of the estrogen related receptor (ERR) signaling pathway from Tox21 library (AID 1224849; calls by dose curve; note: nearly all actives have a fitted effect of over 15% in size)
Details: ERR reporter cell line, ONE-Glo luciferase, 18 h; series mostly up to 92.4 µM; activity change, positive = activation: at the top concentration
How it was run: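 Luminescence readout (ONE-Glo, 30 min RT) after 18 h compound exposure at 37 C of NTP-supplied ERR reporter cells; cells were plated 6 h before compound addition by pin tool.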

**Q.** For `CC(C)(N)C#N`, which “activity change, positive = activation” value is on record?
**A.** Its value is 2.41% (inactive).

**Q.** With `CO/N=C(\C(=O)N[C@@H]1C(=O)N2C(C(=O)O)=C(CSc3nc(=O)c(O)nn3C)CS[C@H]12)c1csc(N)n1` as the compound, how does the “activity change, positive = activation” value read?
**A.** The value was 0.326% [at 42.5 µM] (inactive).

**Q.** Which “activity change, positive = activation” value does the source give for `O=S(=O)(O)c1cccc2ccccc12` here?
**A.** Its value is 5.98% (inactive).

**Q.** Which “activity change, positive = activation” value does the source give for `COc1ccc2cc1Oc1cc3c(cc1OC)CC[N+](C)(C)[C@H]3Cc1ccc(cc1)Oc1c(OC)c(OC)cc3c1[C@@H](C2)[N+](C)(C)CC3` here?
**A.** Its value is 7.03% [at 42.5 µM] (inactive).

**Q.** With `CCCC(C)C(=O)OCC` (configuration not stated) as the compound, how does the “activity change, positive = activation” value read?
**A.** The value was 0.804% (inactive).

**Q.** With `CC(=O)OCC(=O)[C@@]1(O)[C@H](C)C[C@H]2[C@@H]3CCC4=CC(=O)C=C[C@]4(C)[C@@]3(F)[C@@H](O)C[C@@]21C` as the compound, how does the “activity change, positive = activation” value read?
**A.** The value was -9.88% [at 42.5 µM] (inactive).

**Q.** For `O=C(CO)[C@@H](O)[C@H](O)[C@@H](O)CO`, which “activity change, positive = activation” value is on record?
**A.** The value was 4.93% [at 42.5 µM] (inactive).

**Q.** With `NC(N)=NCCN1CCCCCCC1` as the compound, how does the activity change, positive = activation read?
**A.** The activity change, positive = activation was 7.2% [at 0.349 µM] (inactive).

**Q.** For `Cc1ccc(C(=O)Nc2ccc(S(=O)(=O)O)c3cc(S(=O)(=O)O)cc(S(=O)(=O)O)c23)cc1NC(=O)c1cccc(NC(=O)Nc2cccc(C(=O)Nc3cc(C(=O)Nc4ccc(S(=O)(=O)O)c5cc(S(=O)(=O)O)cc(S(=O)(=O)O)c45)ccc3C)c2)c1`, which “activity change, positive = activation” value is on record?
**A.** The value was -7.17% [at 42.5 µM] (inactive).

**Q.** Which “activity change, positive = activation” value does the source give for `CC(=O)c1ccccc1[N+](=O)[O-]` here?
**A.** The value was 4.54% (inactive).

**Q.** For `CC(C)(C)c1ccc(-c2ccc(C(C)(C)C)cc2)cc1`, which “activity change, positive = activation” value is on record?
**A.** The value was 5.38% (inactive).

**Q.** With `c1ccc2sc(SN3CCOCC3)nc2c1` as the compound, how does the “activity change, positive = activation” value read?
**A.** Its value is 11.5% [at 42.5 µM] (inactive).

**Q.** Which “activity change, positive = activation” value does the source give for `OCCCCCO` here?
**A.** The value was 2.11% (inactive).

Test: qHTS RealTime-Glo MT Cell Viability Assay in HepG2 cells - 24 hour (AID 1224867); note: nearly all actives have a fitted effect of over 50% in size
Details: RealTime-Glo luminescence; series mostly up to 76.8 µM; activity change, negative = cytotoxicity: at the top concentration
How it was run: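 HepG2 cells (600/well) were dispensed with RealTime-Glo reagents, incubated 5 h at 37 °C, then treated with compounds in DMSO for up to 40 h. Nonlytic NanoLuc luminescence reflecting viable cells was read at each stated time point.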

**Q.** For `CC(=O)c1ccc2ccccc2c1`, which “activity change, negative = cytotoxicity” value is on record?
**A.** The value was 1.34% (inactive).

**Q.** With `CCCCc1nc(Cl)c(CO)n1Cc1ccc(-c2ccccc2-c2nn[nH]n2)cc1` as the compound, how does the “activity change, negative = cytotoxicity” value read?
**A.** Its value is 2.03% [at 35.3 µM] (inactive).

**Q.** With `COC(=O)Nc1ccc(Cl)c(Cl)c1` as the compound, how does the “activity change, negative = cytotoxicity” value read?
**A.** The value was 0.67% (inactive).

**Q.** For `NC(=O)N1c2ccccc2CC(=O)c2ccccc21`, which “activity change, negative = cytotoxicity” value is on record?
**A.** Its value is 1.07% [at 35.3 µM] (inactive).

**Q.** Which “activity change, negative = cytotoxicity” value does the source give for `CC1=CC(=O)[C@H]2C[C@@H]1C2(C)C` here?
**A.** Its value is 0.421% (inactive).

**Q.** Which “activity change, negative = cytotoxicity” value does the source give for `CC(C)(N)C#N` here?
**A.** Its value is -5.47% (inactive).

**Q.** Which “activity change, negative = cytotoxicity” value does the source give for `O=C(O)c1cn(C2CC2)c2cc(N3CCNCC3)c(F)cc2c1=O` here?
**A.** Its value is 3.29% [at 35.3 µM] (inactive).

**Q.** Which “activity change, negative = cytotoxicity” value does the source give for `CC1=NN(c2cc(S(=O)(=O)O)ccc2Cl)C(=O)C1N=Nc1ccccc1` (configuration not stated) here?
**A.** Its value is -1.56% (inactive).

**Q.** With `CCCC(C)C(=O)OCC` (configuration not stated) as the compound, how does the “activity change, negative = cytotoxicity” value read?
**A.** The value was 3.78% (inactive).

**Q.** Which “activity change, negative = cytotoxicity” value does the source give for `COc1c(N2CCNC(C)C2)c(F)cc2c(=O)c(C(=O)O)cn(C3CC3)c12` (configuration not stated) here?
**A.** The value was 2.31% [at 35.3 µM] (inactive).

**Q.** For `CC(=O)OCC(=O)[C@@]1(O)[C@H](C)C[C@H]2[C@@H]3CCC4=CC(=O)C=C[C@]4(C)[C@@]3(F)[C@@H](O)C[C@@]21C`, which “activity change, negative = cytotoxicity” value is on record?
**A.** The value was -0.0295% [at 35.3 µM] (inactive).

**Q.** For `Nc1ccccn1`, which “activity change, negative = cytotoxicity” value is on record?
**A.** Its value is -1.83% (inactive).

**Q.** Which activity change, negative = cytotoxicity does the source give for `NC(N)=NCCN1CCCCCCC1` here?
**A.** Its activity change, negative = cytotoxicity is 0.287% [at 0.29 µM] (inactive).

**Q.** Which “activity change, negative = cytotoxicity” value does the source give for `O=C(O)CNC(=O)c1ccc(CO)o1` here?
**A.** Its value is 2.88% (inactive).

**Q.** With `Cc1ccc(C(=O)Nc2ccc(S(=O)(=O)O)c3cc(S(=O)(=O)O)cc(S(=O)(=O)O)c23)cc1NC(=O)c1cccc(NC(=O)Nc2cccc(C(=O)Nc3cc(C(=O)Nc4ccc(S(=O)(=O)O)c5cc(S(=O)(=O)O)cc(S(=O)(=O)O)c45)ccc3C)c2)c1` as the compound, how does the “activity change, negative = cytotoxicity” value read?
**A.** The value was 0.203% [at 35.3 µM] (inactive).

**Q.** Which “activity change, negative = cytotoxicity” value does the source give for `CCCCS(=O)(=O)N[C@@H](Cc1ccc(OCCCCC2CCNCC2)cc1)C(=O)O` here?
**A.** The value was -0.0277% [at 35.3 µM] (inactive).

**Q.** For `COc1ccnc(CS(=O)c2nc3cc(OC(F)F)ccc3[nH]2)c1OC` (configuration not stated), which “activity change, negative = cytotoxicity” value is on record?
**A.** The value was -1.17% (inactive).

**Q.** For `NC(CCC(=O)O)C(=O)O` (configuration not stated), which “activity change, negative = cytotoxicity” value is on record?
**A.** Its value is -2.52% (inactive).

**Q.** For `CC1(C)[C@@H]2CC[C@@]1(C)[C@H](O)C2`, which “activity change, negative = cytotoxicity” value is on record?
**A.** The value was 1.11% (inactive).

**Q.** Which “activity change, negative = cytotoxicity” value does the source give for `CC(=O)c1ccccc1[N+](=O)[O-]` here?
**A.** The value was -0.158% (inactive).

**Q.** For `c1ccc2sc(SN3CCOCC3)nc2c1`, which “activity change, negative = cytotoxicity” value is on record?
**A.** Its value is 0.0505% [at 35.3 µM] (inactive).

**Q.** With `CCN[C@H]1C[C@H](C)S(=O)(=O)c2sc(S(N)(=O)=O)cc21` as the compound, how does the “activity change, negative = cytotoxicity” value read?
**A.** The value was -0.794% [at 35.3 µM] (inactive).

**Q.** Which “activity change, negative = cytotoxicity” value does the source give for `COc1cc(-c2ccc(=O)[nH]n2)ccc1OC(F)F` here?
**A.** The value was 0.0893% [at 35.3 µM] (inactive).

**Q.** For `CCOC(=O)C(=O)CCCCCCl`, which “activity change, negative = cytotoxicity” value is on record?
**A.** Its value is 2.01% [at 35.3 µM] (inactive).

**Q.** Which “activity change, negative = cytotoxicity” value does the source give for `CCN1CCOCC1` here?
**A.** Its value is 0.162% (inactive).

**Q.** For `C[C@H]1[C@H](NC(=O)/C(=N/OC(C)(C)C(=O)O)c2csc(N)n2)C(=O)N1S(=O)(=O)O` (stereo in doubt), which “activity change, negative = cytotoxicity” value is on record?
**A.** Its value is 0.842% [at 35.3 µM] (inactive).

**Q.** For `Cc1c(N)c(=O)n(-c2ccccc2)n1C`, which “activity change, negative = cytotoxicity” value is on record?
**A.** Its value is -1.81% [at 35.3 µM] (inactive).

**Q.** With `Nc1ccncc1N` as the compound, how does the “activity change, negative = cytotoxicity” value read?
**A.** Its value is 0.673% [at 35.3 µM] (inactive).

**Q.** With `C[N+](C)(CCOc1ccccc1)Cc1cccs1` as the compound, how does the “activity change, negative = cytotoxicity” value read?
**A.** Its value is -2.79% [at 35.3 µM] (inactive).

**Q.** Which “activity change, negative = cytotoxicity” value does the source give for `OCCCCCO` here?
**A.** Its value is 1.59% (inactive).
